Measurements reported in publication PMC13494018.
Unmarked numbers belong to inactive results. No rule for the calls is given here.

Target: PDL1, Q9NZQ7
Sequence (Q9NZQ7 whole entry): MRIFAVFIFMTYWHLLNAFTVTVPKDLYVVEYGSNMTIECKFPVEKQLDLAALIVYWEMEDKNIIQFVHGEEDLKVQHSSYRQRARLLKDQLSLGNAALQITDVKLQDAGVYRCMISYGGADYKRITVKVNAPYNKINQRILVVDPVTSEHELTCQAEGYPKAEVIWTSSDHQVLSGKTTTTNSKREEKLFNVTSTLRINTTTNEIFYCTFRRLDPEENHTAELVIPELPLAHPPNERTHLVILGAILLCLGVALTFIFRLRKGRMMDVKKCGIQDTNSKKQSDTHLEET

Binder	binding in a display sort
d8r1_design_ppi_14_dldesign_0_cycle1_af2pred (protein) AAAVAAAIEAAMRAAMPSDPAKAAELAALIAAKGLAGAKEAARKAMELFREDPELGKQAFAGVDAARAILAAA	binds (active)
d8r1_design_ppi_31_dldesign_0_cycle1_af2pred (protein) DKYSQMAEVWGMLSEVVARVAAELGPEAAEEAIKRAGEAASAAAKDVEEGEKKAKEVKEWADKQLAAAAA	not found
d8r1_design_ppi_1045_dldesign_0_cycle0_af2pred (protein) SADTKEGADLFTKAAEQLLKVGEELLKKGKETGDEKLIKEALKYFEAAAAYAEAAATLAAKADAAAAAKAKELKEKAKKAAEEAKKAL	not found
d8r1_design_ppi_1162_dldesign_0_cycle1_af2pred (protein) MSLAEEAALEGQKNSPMLGAVLYGHAKRSDAAVAELLLEAAKGDAATARAQARAAAALLPPEEGARLVTDVTAALEADEKDK	not found
d8r1_design_ppi_508_dldesign_0_cycle0_af2pred (protein) AGEEALEKAIKEVKELISEAAKALQESREKGIEKAKEGAKRAEKLKKEAAKEPLAERIGRVLESAKGFLEKLKEALEES	not found
d8r1_design_ppi_948_dldesign_0_cycle0_af2pred (protein) SEEAKKKYEEEKKKLEELRKEAEKLAAADPAAGGAIATLIDNGIAAGDKLYEAGSVESAAKLLESVREKAERLLAELRAAVAA	not found
d8r1_design_ppi_295_dldesign_0_cycle0_af2pred (protein) SLKEKAEKHLELAQKYAEKAGKLRGVKIEVKGANLEELKALRKEFGAWADEAAKAGDKETAIEATRAAAHLGEAIDLLEEL	not found
d8r1_design_ppi_1305_dldesign_0_cycle1_af2pred (protein) MEAEKLAKELLEKAKELAALPMGEASKAAAALAKEYAAKNPEVALKAAKIAYEKAVKDPSVSSKVRQLLAAALAEATYELKKKKAAA	not found
d8r1_design_ppi_701_dldesign_0_cycle1_af2pred (protein) EERRRRGEELLLEALALIGAAARDPAAAPAAVAALRAAAALVPELAPELERAAALVEAGLAAAKEAAAIVGSLALKMAS	not found
d8r1_design_ppi_310_dldesign_0_cycle1_af2pred (protein) ALAAALNSVAALAKLAAELLETDPAAGKQLAKNVAVALAKLGLTEEAARLKAATPEELKAVAKEAAAAAKAAAAALA	not found
d8r1_design_ppi_560_dldesign_0_cycle0_af2pred (protein) SAEEEEEKLREEAEKAVAEAKATAAAFKAQAATATPEKAAALNAAVAALAGLIKIAEDPEARRGASRAAKSVIAHAKRVLAA	not found
d8r1_design_ppi_1191_dldesign_0_cycle0_af2pred (protein) AAAALAAQAAAYTATYNAASAALAVALADPSFSPQSQKNIAQSQVDAATKALEAATAYDPAQAAAWQAALDAAQAQLAAI	not found
d8r1_design_ppi_584_dldesign_0_cycle0_af2pred (protein) AAARAAEAAALKAKAKEIAAEAFSYAALSSRDEEAKKEADKKIEELKKLAKEAKAKGLEEAAKFAEDFAEGAETLKKVVEEA	not found
d8r1_design_ppi_1335_dldesign_0_cycle0_af2pred (protein) EAAAAATIEAAAKAAAEFTGLPVEEVLALAALAAADPAAARALRERLGEEDPLRAAAADVMLTVVAQAKRELA	not found
d8r1_design_ppi_587_dldesign_0_cycle1_af2pred (protein) MLTPEALNAIAKLGSEAGSLAAKATPEQKAEGRKLGELVAEKMLASSPEEALEIAKKLLEEGKKDLTYAVATATAASRVLRAYLQQLS	not found
d8r1_design_ppi_713_dldesign_0_cycle1_af2pred (protein) AEFLAQGRAAAAATSPANAAALEAAYAAAKAQEDKMEGMKILLATATTLAAASTPAEAVLIGKAAAYFIADLLS	not found
d8r1_design_ppi_20_dldesign_0_cycle1_af2pred (protein) KEEKAEKMKKEAEKYVERAKADAAKLAGSPQAATAAKLAASAEKSAELMKKALEEGDFGLAEVFLAAAKAAAEQLAKMAAA	not found
d8r1_design_ppi_477_dldesign_0_cycle1_af2pred (protein) SAEDVKRAAAGLKAAAKAYAALAAENKEVKEAAKELEKAAKLLLEDPEKGREKAAEESLKLNQLVIKAAD	not found
d8r1_design_ppi_1314_dldesign_0_cycle0_af2pred (protein) SSEEEEAKRLAARAARAAARRLEEAAEERAAEDPEAARRAAEEGRRLAEEAEKGNAEEAKRALTEITRLLREVLA	not found

Binder	binding in a display sort
d8r1_design_ppi_360_dldesign_0_cycle1_af2pred (protein) SEAYEKAVEEAAERVAALIKAAVAAGATPAEAWAAAAKKIEEERKKLKEKFGEEQAEEGARRITARAAKALLRAMAAREE	not found
d8r1_design_ppi_895_dldesign_0_cycle1_af2pred (protein) MTPEAKSAFAAAQSLADAIKLGAKEGLLTPETRAALVEKLRAAAAEAAALDPAIAPQAAALAADAEAAAA	binds (active)
d8r1_design_ppi_1118_dldesign_0_cycle0_af2pred (protein) SEGSEALARFAKSMAEVAKIKAEEAAKVDAEVAAIFKEAAKLYEEAAKAAKEDVEKGKKLLTEANKKMAEGLAAMKKKKA	not found
d8r1_design_ppi_1220_dldesign_0_cycle0_af2pred (protein) KEEEADKLAVEAMRLLGEAAELTKKATTKEQVEAAKKKAEEAKKKAEELLKVDPRKKGLAEALKSAAKKVLEAAEKKEKEL	not found
d8r1_design_ppi_416_dldesign_0_cycle1_af2pred (protein) SDESARIKAETLGRISEAMREARRAAEEGDVERAREAAERAREAGREGAEKALELGDESTAESLRSTAEKVAERAERLAEEAAA	not found
d8r1_design_ppi_1238_dldesign_0_cycle0_af2pred (protein) MEETKKLIEEARKLAEEARRALKEDKERALELLREAANKASKALALADEESEELAEEAKKVLAEISKVAKELAK	not found
d8r1_design_ppi_623_dldesign_0_cycle0_af2pred (protein) SAAAAAAAAAAKAALAAAKKKAEEAVKLTPEEAAKVLGEIAAAATAALAAATDAADRAALRAAAAEVFSTGAKNLAKAAKKAEE	not found
d8r1_design_ppi_41_dldesign_0_cycle0_af2pred (protein) RGEEVLERVKESASRAMSLAAKDPSLSEKVLEALALASEAGRAIKTEGVEKGEELAKKAEELTKEIEEEAK	not found
d8r1_design_ppi_891_dldesign_0_cycle0_af2pred (protein) SAVREEAERKAEEVAELAKKDPEKGLEAMKAYLEELVAAGHREAALYAAARAASLMFSDPSTLETAIAVSRYAAELAA	not found
d8r1_design_ppi_713_dldesign_0_cycle0_af2pred (protein) DEFLAEANAAAAATSPANAAALNAAFAAALAQSDVGEGIKTLAAAADALAAASTPADAANIGKATSYFIAYLSS	not found
d8r1_design_ppi_271_dldesign_0_cycle0_af2pred (protein) AAAELAATIAAAAAAAAADGPRGLALLAGAILRAFPSLSAETLAEIIRLAAADPAAAAEAIAALAAAHPEAAPALAAALRAALAELA	not found
d8r1_design_ppi_645_dldesign_0_cycle1_af2pred (protein) KIEKAKELLKKAKELLKEAKANPETAIEKAKAALADLSEAASLAAEAAKDPETKEEAEKLLAEAKKLGLEATQLLMKQSSLEEK	not found
d8r1_design_ppi_901_dldesign_0_cycle1_af2pred (protein) AAAAARADIATLLAFMTKAIAEGDESAANMAANGAIASGAKAGPELAAQAAAEAAAARAAALAAKAAAAA	not found
d8r1_design_ppi_1006_dldesign_0_cycle0_af2pred (protein) AAAAAAAKAARTKEVIAKMKELISEAMLAKSEGTGVEALKKAAEEAKKLAKEAKAAGDTAAATVANNAAAFLETAAKAEEEAK	not found
d8r1_design_ppi_457_dldesign_0_cycle1_af2pred (protein) AAAKAAAAAEAEALIAKAEAVVKAIKDFTALAAASTPEDGAAALRAAENLKTTAVDLATQAAALAKALGRPDLATRATAVAQAAKDAM	not found
d8r1_design_ppi_661_dldesign_0_cycle1_af2pred (protein) AAADAAAAAAAATAGANAVAAAQLALELNPKSAIDLAEAAIAHFKKLAATGSPAVAAQANAAIAALEAVKAQAKKKLAAE	not found
d8r1_design_ppi_227_dldesign_0_cycle1_af2pred (protein) GAKAKAKAVLDKAKEKLAEAMKAALDADESKKPEVYKLIAEAAAALAKGIAAYKAAKNEAQLKEAIAWFEKAIAAAEKAIKLAK	not found
d8r1_design_ppi_516_dldesign_0_cycle1_af2pred (protein) AEEELRRQIEEQGERLEEAAEELRRLAEEARERDPAAGRALEAAAESLRGLVEIAKELDPGSAQGVIQVAERVAERARRLAEEYLAA	not found
d8r1_design_ppi_823_dldesign_0_cycle1_af2pred (protein) SSSEEEIDAKLEAAVAAVKEATALAKAAVAEGPAALPALEAFAAEKTAEFAKLGGVGAAAGAALQAVVDAARAQLA	not found
